Key:
Experiment in all cases: PBM binding z-score (relative to random genomic background probes); higher = stronger binding; sequences stand for … in GC…GCGATTGACAGCGTAGAATGAAGG
[1] = system: FXR:RXRa (NR concentration 270 nM, RXRa partner concentration 90 nM)
Outline: (§1)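 For binding z-scores, the reference was random background probes on custom Agilent 4×180K protein-binding microarrays. These arrays were incubated 1 h with ligand-free nuclear receptor dimers in PBS pH 7.4, 2% milk, 0.02% Triton X-100, 1 mM DTT, 0.2 mg/mL BSA and 0.4 mg/ml salmon testes DNA. Fluorescence was scanned after antibody detection of each partner (one per run) and regression-normalized.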

[2] = system: LXRa:RXRa (NR concentration 270 nM, RXRa partner concentration 90 nM)
Outline: as §1

[3] = system: LXRa homodimer (NR concentration 270 nM)
Outline: as §1

[4] = system: LXRb:RXRa (NR concentration 270 nM, RXRa partner concentration 90 nM)
Outline: as §1

[5] = system: LXRb homodimer (NR concentration 270 nM)
Outline: as §1

[6] = system: PPARa:RXRa (NR concentration 270 nM, RXRa partner concentration 90 nM)
Outline: as §1

[7] = system: PPARg:RXRa (NR concentration 180 nM, RXRa partner concentration 90 nM)
Outline: as §1

[8] = system: PPARg:RXRa 270nM:90nM, anti-RXR (NR concentration 270 nM, RXRa partner concentration 90 nM)
Outline: as §1

[9] = system: PPARg:RXRa 30nM:10nM, anti-RXR (NR concentration 30 nM, RXRa partner concentration 10 nM)
Outline: as §1

[10] = system: PPARg:RXRa 90nM:30nM, anti-RXR (NR concentration 90 nM, RXRa partner concentration 30 nM)
Outline: as §1

Sequence	PBM binding z-score [1]	PBM binding z-score [2]	PBM binding z-score [3]	PBM binding z-score [4]	PBM binding z-score [5]	PBM binding z-score [6]	PBM binding z-score [7]	PBM binding z-score [8]	PBM binding z-score [9]	PBM binding z-score [10]
CCTACTGGGCCCTTCAGAGGTCATTGATCATATG	2.3	3.83	5.02	3.34	0.134	3.32	0.503	1.95	0.162	0.866
TCTGCTAGGTCAGTTGGTCAGCTAGCGAGCTGCC	0.851	0.628	-0.728	0.453	0.185	1.25	0.0409	1.64	1.21	1.31
CCTTTCGGGTCACGAGGTTATAGCACGACGAGCG	6.94	4.87	0.634	4.2	0.882	6.42	7.34	6.75	2.96	5.52
TCTTGTAGATCAAATGTTAAGAAAGCCGAAGCCT	0.704	0.517	-0.184	0.216	0.123	1.15	1.12	3.42	3.84	3.61
TTAGCAAGGTGAAAGGTCGTTGATGCACGCCTTG	3.42	2.78	-0.037	2.47	-0.713	5.24	8.3	7.95	8.33	9.55
CGAACTAGGTCATCCAGGACAGCGAATACATTGA	4.51	2.55	0.58	2.07	-0.199	4.82	7.57	6.41	4.29	5.78
TCACCAAGGTGAAAGGTCGTTGATGCACGCCTTG	3.32	3.01	-0.0102	2.68	-0.932	5.28	7.74	7.39	6.81	7.43
CCAGACAGGTGAGTAGGTAACTCAGCCTCGATTA	0.327	0.14	0.0547	-0.023	-0.401	0.695	0.545	0.565	-0.111	0.0174
TCTATTAGTTCAAGGGCAACCGACGAGTCCGTTT	1.82	1.97	1.24	1.45	0.602	2.23	0.394	2.66	3.94	3.37
CCTACTGGGCCATTCAGAGGTCTTTGATCATATG	-0.281	-0.261	-0.37	-0.49	-0.94	0.481	0.251	0.437	-0.397	-0.188
GCTTACGGGTCAAAGGTAATAGCATGAATAGAAT	6.06	4.07	-0.0184	4.32	0.154	6.32	9.59	8.1	7.14	8.44
GATACAGGATCAGCTAGAGGCCAGAGTATGGAAA	-0.162	-0.497	-0.55	-0.727	-1.05	-0.383	0.505	-0.286	0.0459	0.0181
CCTACTTGGCCACGAAAGGTCATTGATTCAGTGA	4.07	5.32	5.29	4.61	1.16	4.46	1.84	3.31	1.01	2.5
ATCTCTAGGTAAAAGTACAGTGAATCCCGAGGAT	0.212	0.0141	0.0637	-0.267	0.728	0.877	1.98	3.02	1.49	3.07
ACAGACAGGTGAGTGAAGGTAACTCACCTGGACG	0.567	0.338	-0.604	-0.347	-0.328	0.358	0.593	0.216	0.0231	-0.144
CACGAAAGGTCGTGCTCAGGTGAGTATACCAAAC	5.58	4.3	0.166	3.44	0.848	4.88	3.14	3.97	1.14	2.72
ATCTCTAGGTAAGACTCAGCTCAGTGAAGAACGC	0.197	0.324	0.483	-0.157	0.984	-0.198	0.0541	-0.171	0.317	0.109
TCTTGTAGATGAACAGGAGGTTAAGAAAGATCGA	0.551	0.82	-0.0533	0.712	-0.35	0.923	0.119	1.32	2.89	2.02
CGGACTGGGGCAAGGTTACCATAACGCACAGCCA	0.491	1.02	-0.284	1.05	-0.449	2.67	4.88	4.78	2.59	4.2
ATCGAAAGGTTGACGAGGTGAGTATACACCGTTT	1.11	0.773	-0.233	0.764	-0.00698	1.79	0.968	0.974	0.581	0.771
AGTCAAAGTCCAGGACGAGGTAACGTAAAGCACG	-0.263	-0.424	-0.518	-0.388	-0.767	0.01	0.733	-0.294	-0.119	-0.153
TCATATAGGTAAACAGTTGAAAGTCCGTAAGTTA	1.56	1.2	0.508	1.15	0.267	1.76	1.53	2.91	3.95	3.49
CAAACTAGGTTACAGAGGTCAAAGTCCGTGCGTA	6.15	6.43	7.09	5.72	2.18	5.82	7.94	7.19	5.19	6.82
TAGCCTAGGTCATGGACCAGTATACCACGCGAAC	4.39	3.44	0.268	2.46	-0.208	4.18	3.5	3.32	0.758	2.23

Source: the supplement of paper PMC6555819
